# Hits are enriched below; roughly 2.6% of the tested compounds scored in any of these assays.
# Cruzain inh noDet: cruzain (T. cruzi) inhibition without detergent; P25779; purified cruzain, Z-FR-AMC fluorescence, no detergent; actives 2.3% (n = 200,000); Potency, µM, without a hit: max response, negative = inhibition, usual class: inhibitors; AID 1476;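 note: plate controls were enzyme without inhibitor for no effect and buffer without enzyme for full effect; nearly all actives have a fitted effect of over 40% in size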
# Target sequence (P25779 123-467 limits assumed): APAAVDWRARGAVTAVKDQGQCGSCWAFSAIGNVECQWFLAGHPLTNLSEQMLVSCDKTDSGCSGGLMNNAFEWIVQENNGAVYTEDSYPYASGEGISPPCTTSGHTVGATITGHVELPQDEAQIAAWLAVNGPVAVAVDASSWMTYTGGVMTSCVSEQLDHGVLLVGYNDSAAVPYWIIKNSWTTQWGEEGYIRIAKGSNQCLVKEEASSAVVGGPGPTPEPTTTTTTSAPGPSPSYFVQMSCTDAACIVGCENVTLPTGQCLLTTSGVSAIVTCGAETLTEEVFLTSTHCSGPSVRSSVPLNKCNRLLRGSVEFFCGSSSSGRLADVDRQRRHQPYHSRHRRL
#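 Detergent-free condition (0.00005% Triton X-100) in acetate buffer pH 5.5 with DTT. 1.5 nM enzyme and compound were pre-mixed 15 min, then 2 uM Z-FR-AMC substrate added; reaction progress from fluorescence change between first and third reads (60 s).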
# Cruzain inh Det: blocks cruzain activity in presence of Triton detergent | P25779 | purified cruzain, Z-FR-AMC fluorescence, 0.01% Triton | Potency, µM, without a hit: max response, negative = inhibition, most hits filed as inhibitors | actives 0.43% (n = 200,000);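 note: plate controls were neutral wells for no effect and buffer without enzyme for full effect; nearly all actives have a fitted effect of over 40% in size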
#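 Sodium acetate buffer (100 mM, pH 5.5) containing 5 mM DTT and 0.01% Triton X-100 hosted 1.5 nM cruzain and test compound for 15 min at room temperature. Cleavage of 2 uM Z-FR-AMC was then tracked by fluorescence.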
# The depositor's hits bear a star; u = inconclusive. Calls come from the whole dose curve; as a rule, active = well fitted curve in the direction sought with a large enough effect; inconclusive = small, poorly fitted or top-dose-only effect, or another doubt; inactive = no such curve, though single readings can be large; an effect the other way counts as inactive or inconclusive. Potency is the fitted concentration of half-maximal effect.
SMILES,Cruzain inh noDet,Cruzain inh Det
Cc1cccc(NC(=O)CSc2nnc(NC(=O)CN3CCCCC3)s2)c1,-14%,-4%
COC(=O)c1c(NC(=O)C2SC(=NC3CCCCC3)C(C(N)=O)=C2N)sc2c1CCCC2 (stereo unspecified),7.9µM*,-3%
Cc1ccccc1NC(=O)N1CCc2c(sc3c2CCCC3)C1c1ccccc1 (stereo unspecified),u,0%
Cc1nc(C)c(-c2csc(NCc3ccco3)n2)s1,-8%,-7%
COc1ccc(CN(Cc2ccco2)c2cnc(S(C)(=O)=O)nc2C(=O)Nc2ccc(C)c(Cl)c2)cc1,7.9µM*,-2%
COc1cc(NC(=O)COC(=O)CNS(=O)(=O)c2ccc(F)c(F)c2F)cc(OC)c1,25µM*,28µM*
CCOC(=O)C1=C(C)N=c2s/c(=C/c3ccco3)c(=O)n2C1c1cccc(OC)c1 (stereo unspecified),25µM*,-29%
Cc1c(NC(=O)c2cccc(-c3cc4ccccc4oc3=O)c2)cccc1-c1nc2ncccc2o1,u,-2%
Cc1ccc(/C=C(\NC(=O)c2ccccc2)C(=O)OCc2ccccc2)cc1,u,7.9µM*
COC(=O)c1ccc(-c2nc3cc(N)ccc3o2)cc1,6%,-4%
Cc1nc(N[C@@H](Cc2c[nH]c3ccccc23)C(=O)O)c2oc3ccccc3c2n1,10%,-9%
Cc1cc(C(=O)CSc2nnc(NCc3ccccc3)s2)c(C)n1C,-12%,-1%
Cc1cc2oc3c(c(=O)c2cc1C)C(c1cccc(Br)c1)N(Cc1ccco1)C3=O (stereo unspecified),u,-3%
COc1ccc(Cc2nc(-c3ccc(NC(=O)c4cccnc4)cc3)no2)cc1,-24%,3%
Cc1ccc(NC(=O)c2cc(-c3ccc(C)o3)nc3ccccc23)cc1,-20%,0%
CCn1c2ccccc2c2cc(/C(C)=N/O)ccc21,2%,-10%
CCCCN1C=C(C(=O)OC)C(c2ccccc2C(F)(F)F)C(C(=O)OC)=C1,2%,-14%
Cc1ccccc1C(=O)Nc1ccc(-c2nc3ccc(C(=O)c4ccccc4)cc3[nH]2)cc1,13µM*,-2%
O=C(c1ccc2nc(-c3ccco3)c(-c3ccco3)nc2c1)N1CCN(c2ncccn2)CC1,u,25µM*
Cc1ccc(/C=C2\CCC3=C2OC(N)=C(C#N)C3c2ccc(C)cc2)cc1 (stereo unspecified),25µM*,-12%
COc1ccc(/C=N/NC(=O)c2cccc(Br)c2)cc1Cn1cc(Cl)cn1,u,-2%
Oc1ccc2ccccc2c1/C=C\c1ccc2c(Br)cc(Br)c(O)c2n1,3.2µM*,1%
COc1cccc(NS(=O)(=O)c2ccc3[nH]c4c(c3c2)CCCCCC4)c1,-29%,-10%
CN(C)CCNc1oc(/C=C/c2ccccc2)nc1C#N,25µM*,-29%
CSc1nc2sc3c(c2c(=O)n1C1CCCCC1)CCN(C)C3,-5%,-1%
SMILES,Cruzain inh noDet,Cruzain inh Det
Cc1ccc(S(=O)(=O)c2nc(C)oc2NCc2ccccc2)cc1,20µM*,20µM*
CC1(C)CC(=O)C2=C(C1)N(Cc1cccnc1)C(=O)C2(NC(=O)c1cccnc1)C(F)(F)F (stereo unspecified),-7%,1%
COc1cc(Cl)c(NS(=O)(=O)c2ccc3[nH]c(=O)ccc3c2)c(OC)c1,1%,-6%
CC1CCCCN1c1c(S(=O)(=O)c2ccc(Cl)cc2)cnc2ccccc12 (stereo unspecified),1%,-5%
Cc1cccc(-n2c(/C=C/c3c(C)[nH]c4ccccc34)nc3ccccc3c2=O)c1,-3%,0%
O=C(NCc1ccc(-c2nc3ccccc3s2)cc1)c1ccc(Br)o1,u,1%
O=c1c2ccccc2c(-c2ccccc2)nn1-c1cc(Cl)ccc1[N+](=O)[O-],u,-1%
COC(=O)c1ccc(Cl)c(-c2ccc(/C=N/NC(=O)Nc3ccccc3)o2)c1,u,-7%
CCOC(=O)C1=c2s/c(=C\c3cccnc3)c(=O)n2C(N)=C(C(=O)OC)C1c1cccnc1 (stereo unspecified),14%,-8%
O=C(COC(=O)c1c2c(nc3ccccc13)CCCCC2)NCc1ccc2c(c1)OCO2,-18%,-3%
CSc1nc2n(n1)C(c1cccc(F)c1)C(C(=O)Nc1ccc(C)cc1C)=C(C)N2 (stereo unspecified),10µM*,8%
C/C(Cn1nnc2ccccc21)=N\OC(=O)c1ccccc1C,-10%,-3%
OCc1ccccc1N=c1ssnc1Cl,25µM*,-3%
O=c1ccsn1Cc1ccccc1,13µM*,u
Cn1c(=O)oc2cc(S(=O)(=O)N3CCc4ccccc4C3)ccc21,-1%,6%
CC(C)CN(Cc1c(O)ccc2c3c(c(=O)oc12)CCC3)CC(C)C,-99%,28µM*
CCCCNC(=O)COC(=O)c1cc(S(=O)(=O)N2CCCCCC2)ccc1OC,26%,-1%
COc1cc2c(cc1NC(=O)COc1ccccc1OC)oc1ccccc12,-21%,9%

# Source: PubChem (National Center for Advancing Translational Sciences (NCATS))
